Data taken from PubChem BioAssay (Tox21).
Records with an inconclusive call do not appear. Values without a mark were called inactive. The source made the active and inactive calls. Calls follow the shape of the full dose curve.

Assay: qHTS assay for small molecule agonists of the antioxidant response element (ARE) signaling pathway - cell viability counter screen (AID 743203); also: nearly all actives have a fitted effect of over 55% in size
Settings: ARE-bla HepG2 viability, CellTiter-Glo luminescence, 16 h; series mostly up to 73.3 µM
Text: National Center for Advancing Translational Sciences [NCATS]
NIH Chemical Genomics Center [NCGC]
U.S. Environmental Protection Agency [EPA]
National Institutes of Environmental Health Sciences [NIEHS]
National Toxicology Program [NTP]
U.S. Food and Drug Administration [FDA]
Oxidative stress has been implicated in the pathogenesis of a variety of diseases ranging from cancer to neurodegeneration. The antioxidant response element (ARE) signaling pathway plays an important role in the amelioration of oxidative stress. The CellSensor ARE-bla HepG2 cell line (Invitrogen) can be used for analyzing the Nrf2/antioxidant response signaling pathway. Nrf2 (NF-E2-related factor 2) and Nrf1 are transcription factors that bind to AREs and activate these genes. The CellSensor ARE-bla Hep G2 cell line contains a beta-lactamase reporter gene under control of the Antioxidant Response Element (ARE) stably integrated into HepG2 cells. The activation of the report gene under culture conditions can be detected by fluorescence intensity. This cell line has been used to screen the Tox21 10K compound library to identify agonists that induce oxidative stress. The cytotoxicity of the Tox21 compound library against the ARE-bla cell line was tested in parallel by measuring the cell viability using CellTiter-Glo assay (Promega, Madison, WI) in the same wells.
Tox21 Assay Protocol Summary:
ARE-bla HepG2 cells were dispensed at 2,000 cells/5 ul/well in 1536-well white wall/solid bottom plates using a Multidrop Combi (ThermoFisher Scientific, Waltham, MA) dispenser. After the assay plates were incubated at 37C/5% CO2 for 5 hrs, 23 nL of compounds dissolved in DMSO, positive controls or DMSO only was transferred to the assay plate by a pintool work station (Kalypsys, San Diego, CA). The plates were incubated at 37C/5% CO2 for 16 hrs, followed by addition of 4 ul/well of CellTiter-Glo reagent into the assay plates using a Flying Reagent Dispenser (Aurora Discovery, San Diego, CA). After 30 min incubation at room temperature, the luminescence intensity in the assay plates was measured using a ViewLux (PerkinElmer, Shelton, CT) plate reader.
% is scaled to controls: 0 for no effect and ±100 for the full control effect.

| Compound | outcome | viability change, negative = cytotoxic |
| --- | --- | --- |
| CCCCCCCCS(=O)(=O)O | inactive |  |
| O=C(O)CCCCCCCCCC(=O)O | inactive |  |
| CCC(C)(C)C | inactive |  |
| CCCCCCC(=O)c1ccccc1 | inactive |  |
| CCCC(C)C(O)CC (stereo not given) | inactive |  |
| N=C(N)S(=O)O | inactive |  |
| CC(C)(C)C(=O)NCCCC(=O)O | inactive |  |
| C=CCON/C(CCC)=C1\C(=O)CC(C)(C)C(C(=O)OC)=C1O | inactive |  |
| C/C=C(\C)C=O | inactive |  |
| COC(=O)/C=C(\C)CCC=C(C)C | inactive |  |
| COc1ccccc1N1CCN(CC(O)COc2cc(OC)c(OC)c(OC)c2)CC1 (stereo not given) | inactive |  |
| Cc1ccc(Br)cc1 | inactive |  |
| C=C(C)C(=O)OCCOC1CC2CC1C1C=CCC21 (stereo not given) | inactive |  |
| Cc1ccccc1C#N | inactive |  |
| O=C1CC2(CCCC2)CC(=O)N1CCNCC1COc2ccccc2O1 (stereo not given) | inactive |  |
| CCOC(=O)c1ccc(N(C)C)cc1 | inactive |  |
| CN(C)CCc1c[nH]c2ccc(C[C@H]3COC(=O)N3)cc12 | inactive |  |
| Cc1cccc(N)n1 | inactive |  |
| C[C@@H]1CC[C@@]2(OC1)O[C@H]1C[C@H]3[C@@H]4CC[C@H]5C[C@@H](O)CC[C@]5(C)[C@H]4CC(=O)[C@]3(C)[C@H]1[C@@H]2C |  | 3.19% [at 8.36 µM] |
| COC(C)(C)CC(C)=O | inactive |  |

| Compound | outcome | viability change, negative = cytotoxic |
| --- | --- | --- |
| Cc1cc(N)no1 | inactive |  |
| Clc1ccc2c(c1)Nc1ccccc1S2 | inactive |  |
| Cc1cc(=O)oc2cc(O[C@@H]3SC[C@@H](O)[C@H](O)[C@H]3O)ccc12 | inactive |  |
| CC(C)(C)C(=O)CCc1ccc(Cl)cc1 | inactive |  |
| O=C1c2ccccc2C(=O)N1CO | inactive |  |
| CC1(C)CC(N)CC(C)(C)N1 | inactive |  |
| CCCC(=O)CC | inactive |  |
| NNC(=O)OCc1ccccc1 | inactive |  |
| N=C(N)N1CCc2ccccc2C1 |  | -8.38% [at 8.36 µM] |
| CC(C)OCCO | inactive |  |
| CC(C)C(=O)Nc1cccc(C2CN3CCSC3=N2)c1 (stereo not given) | inactive |  |
| C=CC(C)(CCC=C(C)C)OC(=O)C(C)C (stereo not given) | inactive |  |
| CN(C)CCC[C@@]1(c2ccc(F)cc2)OCc2cc(C#N)ccc21 | inactive |  |
| CCCCCCCCC1CO1 (stereo not given) | inactive |  |
| CCCCCCCCCCCBr | inactive |  |
| NC[C@H]1O[C@H](O[C@H]2[C@H](O)[C@@H](O[C@H]3O[C@H](CO)[C@@H](O)[C@H](N)[C@H]3O)[C@H](N)C[C@@H]2N)[C@H](N)[C@@H](O)[C@@H]1O | inactive |  |
| O=C(O)CCC(=O)Nc1ccc(S(=O)(=O)Nc2nccs2)cc1 | inactive |  |
| Cc1nc2ccc(Cl)cc2[nH]1 | inactive |  |
| c1coc(Cn2cccc2)c1 | inactive |  |
| CCOCCOCCOC(C)=O | inactive |  |
